Laboratory results published in the supplement of paper PMC10849652.
Targets with a hit are over-represented here; the source holds about 8,800 in all. About 0.5% of all pairs of compound and target were hits.

Columns and labels:
Experiment in all cases: log2 fold change, soluble protein after heating vs DMSO (PISA); higher = thermal stabilisation; K562 lysate, 10 uM; active = over 0.2 and 3.5 SD of the protein, either way, in both replicates (recomputed)
[1] = compound: NCC(=O)Nc1ccc(-n2nc(C(F)(F)F)cc2-c2ccc3c(ccc4ccccc43)c2)cc1
Summary of the method: (§1)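 Dounce homogenisation of K562 pellets in PBS pH 7.4 with 1 mM MgCl2 produced a crude extract, used at 1 mg/mL protein. Exposure to 10 μM compound lasted 30 min, and aliquots were then heated for 3 min across 48°C-58°C, pooled and brought to 0.5% NP-40 at 4°C. The supernatant after 21,000xg for 90 min was quantified by TMTpro 16plex LC-MS/MS with channel sums equalised. Duplicate values are given as log-two fold change in thermal stability relative to solvent controls.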

vorinostat = compound: O=C(CCCCCCC(=O)Nc1ccccc1)NO [vorinostat]
Summary of the method: as §1

silmitasertib = compound: O=C(O)c1ccc2c(c1)nc(Nc1cccc(Cl)c1)c1ccncc12 [silmitasertib]
Summary of the method: as §1

[2] = compound: O=C1NC(=O)C(c2cnc3ccccn23)=C1c1cn2c3c(cc(F)cc13)CN(C(=O)N1CCCCC1)CC2
Summary of the method: as §1

entospletinib = compound: c1cn2cc(-c3ccc4cn[nH]c4c3)nc(Nc3ccc(N4CCOCC4)cc3)c2n1 [entospletinib]
Summary of the method: as §1

Measured: log2 fold change

SPNS1 (UniProt Q9H2V7)
inactive: [1] 0.086 | vorinostat -0.022 | silmitasertib 0.033 | [2] -0.025 | entospletinib -0.045

SMAD2 (UniProt Q15796)
active: vorinostat -0.752
inactive: [1] -0.025 | silmitasertib -0.051 | [2] 0.008 | entospletinib -0.049

SULT1A1 (UniProt P50225)
Chain of UniProt P50225 (P50225 whole entry, looked up): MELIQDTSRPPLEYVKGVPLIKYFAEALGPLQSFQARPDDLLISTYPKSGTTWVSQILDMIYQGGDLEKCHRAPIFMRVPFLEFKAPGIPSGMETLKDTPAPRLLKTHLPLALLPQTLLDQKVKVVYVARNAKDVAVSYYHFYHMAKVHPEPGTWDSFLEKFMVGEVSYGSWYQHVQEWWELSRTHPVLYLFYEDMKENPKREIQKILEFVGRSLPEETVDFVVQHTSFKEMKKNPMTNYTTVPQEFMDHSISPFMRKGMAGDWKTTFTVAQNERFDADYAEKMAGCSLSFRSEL
inactive: [1] 0.077 | silmitasertib 0.036 | [2] -0.021 | entospletinib 0.071
active: vorinostat -0.273

SH3BGRL2 (UniProt Q9UJC5)
inactive: [1] -0.003 | vorinostat 0.153 | silmitasertib -0.011 | [2] 0.099 | entospletinib 0.04

STK39 (UniProt Q9UEW8)
inactive: [1] -0.01 | silmitasertib 0.028 | [2] -0.006 | entospletinib -0.026
active: vorinostat -0.633

SMYD3 (UniProt Q9H7B4)
inactive: [1] 0.044 | silmitasertib 0.029 | [2] -0.003 | entospletinib -0.008
active: vorinostat -0.202

SRSF7 (UniProt Q16629)
inactive: [1] 0.02 | vorinostat 0.134 | silmitasertib -0.052 | [2] -0.014 | entospletinib -0.013

TANK (UniProt Q92844)
inactive: [1] 0.041 | vorinostat -0.102 | silmitasertib 0.124 | [2] 0.071 | entospletinib 0.132

SLC25A17 (UniProt O43808)
inactive: [1] 0.021 | vorinostat 0.015 | silmitasertib -0.026 | [2] -0.033 | entospletinib -0.027

SSU72 (UniProt Q9NP77)
inactive: [1] 0.015 | vorinostat 0.112 | silmitasertib -0.026 | [2] -0.021 | entospletinib -0.014

SMC1B isoform 3 (UniProt Q8NDV3)
inactive: [1] -0.063 | vorinostat 0.068 | silmitasertib -0.011 | [2] 0.026 | entospletinib 0.004

TANGO6 (UniProt Q9C0B7)
inactive: [1] 0.007 | silmitasertib 0.019 | [2] -0.037 | entospletinib -0.009
active: vorinostat -0.389

SPATS2 (UniProt Q86XZ4)
inactive: [1] -0.047 | silmitasertib 0.002 | [2] -0.049 | entospletinib 0.176
active: vorinostat -0.507

SHCBP1 (UniProt Q8NEM2)
Chain of UniProt Q8NEM2 (Q8NEM2 whole entry, looked up): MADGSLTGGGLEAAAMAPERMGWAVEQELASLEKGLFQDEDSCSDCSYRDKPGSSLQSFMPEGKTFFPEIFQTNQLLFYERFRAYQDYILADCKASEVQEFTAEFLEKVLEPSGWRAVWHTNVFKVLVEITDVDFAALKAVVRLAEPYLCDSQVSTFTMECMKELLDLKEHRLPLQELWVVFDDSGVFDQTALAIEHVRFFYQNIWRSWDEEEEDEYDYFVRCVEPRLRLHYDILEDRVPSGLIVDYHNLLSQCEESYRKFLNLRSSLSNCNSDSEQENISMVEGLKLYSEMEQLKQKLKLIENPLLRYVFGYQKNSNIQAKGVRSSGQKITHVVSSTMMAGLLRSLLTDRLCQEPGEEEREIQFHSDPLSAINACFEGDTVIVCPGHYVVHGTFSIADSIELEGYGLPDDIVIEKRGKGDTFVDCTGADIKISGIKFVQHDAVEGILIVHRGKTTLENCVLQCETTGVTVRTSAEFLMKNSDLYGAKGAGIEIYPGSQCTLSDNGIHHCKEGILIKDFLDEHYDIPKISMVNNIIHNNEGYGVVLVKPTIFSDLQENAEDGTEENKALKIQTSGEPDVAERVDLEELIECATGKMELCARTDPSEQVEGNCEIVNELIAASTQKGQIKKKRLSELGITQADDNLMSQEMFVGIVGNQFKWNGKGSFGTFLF
inactive: [1] 0.02 | silmitasertib 0.04 | [2] -0.009 | entospletinib -0.013
active: vorinostat -0.37

SYF2 (UniProt O95926)
Chain of UniProt O95926 (O95926 whole entry, looked up): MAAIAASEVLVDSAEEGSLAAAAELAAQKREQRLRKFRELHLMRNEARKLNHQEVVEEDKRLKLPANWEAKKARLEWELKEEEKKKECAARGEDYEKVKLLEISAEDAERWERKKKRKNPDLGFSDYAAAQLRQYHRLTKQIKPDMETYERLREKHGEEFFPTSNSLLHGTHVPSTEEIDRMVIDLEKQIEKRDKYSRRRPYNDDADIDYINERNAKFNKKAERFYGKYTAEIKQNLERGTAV
inactive: [1] -0.047 | vorinostat 0.092 | silmitasertib -0.059 | [2] -0.014 | entospletinib -0.059

STAR (UniProt P49675)
inactive: [1] 0.002 | vorinostat -0.044 | silmitasertib -0.028 | [2] -0.031 | entospletinib -0.103

SMC2 (UniProt O95347)
inactive: [1] 0.014 | silmitasertib 0.016 | [2] -0.01 | entospletinib 0.009
active: vorinostat -0.308

SOAT1 (UniProt P35610)
inactive: [1] 0.014 | vorinostat 0.005 | silmitasertib 0 | [2] -0.037 | entospletinib 0.015

SNCA (UniProt P37840)
inactive: [1] 0.069 | vorinostat 0.161 | silmitasertib -0.235 | [2] -0.023 | entospletinib -0.126

SHKBP1 (UniProt Q8TBC3)
Chain of UniProt Q8TBC3 (Q8TBC3 whole entry, looked up): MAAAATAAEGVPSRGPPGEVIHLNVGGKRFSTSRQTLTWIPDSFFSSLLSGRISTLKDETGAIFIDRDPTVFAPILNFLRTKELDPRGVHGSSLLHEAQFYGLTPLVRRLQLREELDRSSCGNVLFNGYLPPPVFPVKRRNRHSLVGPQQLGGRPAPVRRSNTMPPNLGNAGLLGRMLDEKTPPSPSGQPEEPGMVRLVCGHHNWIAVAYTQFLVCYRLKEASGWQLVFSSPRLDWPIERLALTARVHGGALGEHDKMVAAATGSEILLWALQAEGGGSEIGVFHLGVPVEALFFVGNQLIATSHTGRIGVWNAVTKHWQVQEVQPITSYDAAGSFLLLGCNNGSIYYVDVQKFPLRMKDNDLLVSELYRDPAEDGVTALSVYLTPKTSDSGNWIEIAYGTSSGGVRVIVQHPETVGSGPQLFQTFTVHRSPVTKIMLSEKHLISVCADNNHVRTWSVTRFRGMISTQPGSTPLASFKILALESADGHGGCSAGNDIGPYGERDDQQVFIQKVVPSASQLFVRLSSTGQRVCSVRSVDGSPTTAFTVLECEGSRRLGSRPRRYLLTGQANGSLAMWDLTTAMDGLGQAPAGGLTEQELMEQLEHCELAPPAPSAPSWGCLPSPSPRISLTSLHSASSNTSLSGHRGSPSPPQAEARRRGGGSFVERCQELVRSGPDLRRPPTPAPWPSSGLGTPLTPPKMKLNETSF
inactive: [1] -0.031 | vorinostat -0.069 | silmitasertib -0.06 | [2] 0.01 | entospletinib -0.218

SSB (UniProt P05455)
Chain of UniProt P05455 (P05455 whole entry, looked up): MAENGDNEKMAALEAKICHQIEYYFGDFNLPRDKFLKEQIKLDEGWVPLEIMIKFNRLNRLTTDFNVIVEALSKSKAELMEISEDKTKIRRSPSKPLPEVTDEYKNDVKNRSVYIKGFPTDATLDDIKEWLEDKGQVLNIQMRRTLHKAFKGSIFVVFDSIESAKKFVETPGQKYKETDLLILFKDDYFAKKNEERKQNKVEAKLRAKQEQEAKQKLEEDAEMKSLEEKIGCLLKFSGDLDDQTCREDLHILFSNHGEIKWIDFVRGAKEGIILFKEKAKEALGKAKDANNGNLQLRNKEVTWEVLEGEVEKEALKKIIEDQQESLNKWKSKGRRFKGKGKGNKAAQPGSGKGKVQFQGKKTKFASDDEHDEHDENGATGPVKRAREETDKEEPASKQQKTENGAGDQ
inactive: [1] 0.027 | vorinostat 0.081 | silmitasertib 0.01 | [2] 0.032 | entospletinib 0.005

SKA1 (UniProt Q96BD8)
active: vorinostat -0.586
inactive: [1] 0.057 | silmitasertib -0.036 | [2] -0.07 | entospletinib -0.021

SPC25 (UniProt Q9HBM1)
inactive: [1] 0.026 | silmitasertib 0 | [2] 0.016 | entospletinib -0.004
active: vorinostat -0.266

SRRT (UniProt Q9BXP5)
inactive: [1] -0.036 | silmitasertib 0.044 | [2] -0.008 | entospletinib 0.032
active: vorinostat -0.373

STK24 (UniProt B4DR80)
inactive: [1] 0.023 | vorinostat 0.029 | silmitasertib -0.014 | [2] -0.033 | entospletinib 0.001

SLC38A1 (UniProt Q9H2H9)
inactive: [1] -0.015 | vorinostat 0.099 | silmitasertib 0 | [2] 0.008 | entospletinib -0.015

TAF6L (UniProt Q9Y6J9)
inactive: [1] -0.022 | vorinostat -0.086 | silmitasertib 0.013 | [2] -0.033 | entospletinib -0.08

SMTN isoform 6 (UniProt P53814)
inactive: [1] -0.021 | vorinostat -0.088 | silmitasertib -0.007 | [2] -0.034 | entospletinib 0.013

SPATA5 (UniProt Q8NB90)
inactive: [1] 0.005 | vorinostat -0.247 | silmitasertib 0.048 | [2] -0.011 | entospletinib 0.013

STMN3 (UniProt Q9NZ72)
inactive: [1] -0.028 | vorinostat 0.065 | silmitasertib -0.033 | [2] -0.004 | entospletinib 0.07

SMG7 (UniProt Q92540)
inactive: [1] 0.158 | vorinostat -0.053 | silmitasertib 0.027 | [2] -0.035 | entospletinib 0.054

SLC25A32 (UniProt Q9H2D1)
inactive: [1] 0.053 | vorinostat 0.23 | silmitasertib -0.008 | [2] 0.046 | entospletinib 0.033

SH3BP2 isoform 4 (UniProt P78314)
inactive: [1] 0.08 | vorinostat -0.27 | silmitasertib 0.092 | [2] -0.017

SHC1 isoform 6 (UniProt P29353)
Chain of UniProt P29353 (P29353 whole entry, looked up): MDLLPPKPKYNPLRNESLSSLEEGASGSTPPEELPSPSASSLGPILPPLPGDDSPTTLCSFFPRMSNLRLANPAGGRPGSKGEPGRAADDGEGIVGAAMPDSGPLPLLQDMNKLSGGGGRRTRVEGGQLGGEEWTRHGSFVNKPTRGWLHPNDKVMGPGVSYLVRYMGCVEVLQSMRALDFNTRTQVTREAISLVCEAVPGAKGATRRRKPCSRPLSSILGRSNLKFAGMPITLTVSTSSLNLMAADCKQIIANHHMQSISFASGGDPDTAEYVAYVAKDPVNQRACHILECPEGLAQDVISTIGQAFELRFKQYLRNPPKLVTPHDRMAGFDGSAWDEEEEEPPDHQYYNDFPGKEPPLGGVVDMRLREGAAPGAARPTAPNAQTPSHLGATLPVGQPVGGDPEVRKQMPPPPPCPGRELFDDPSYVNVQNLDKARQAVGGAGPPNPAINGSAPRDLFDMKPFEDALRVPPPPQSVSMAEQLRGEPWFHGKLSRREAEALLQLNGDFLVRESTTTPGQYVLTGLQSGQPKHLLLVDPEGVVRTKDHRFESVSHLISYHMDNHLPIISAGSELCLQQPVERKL
inactive: [1] 0.029 | vorinostat 0.025 | silmitasertib -0.017 | [2] -0.055 | entospletinib -0.058

SRP54 (UniProt P61011)
inactive: [1] 0.003 | silmitasertib 0.008 | [2] 0.021 | entospletinib -0.004
active: vorinostat -0.241

SLC22A18 (UniProt Q96BI1)
inactive: [1] -0.136 | vorinostat -0.044 | silmitasertib 0.006 | [2] 0.004 | entospletinib 0.013

SMC4 (UniProt Q9NTJ3)
active: vorinostat -0.296
inactive: [1] 0.013 | silmitasertib 0.011 | [2] -0.015 | entospletinib 0.009

SNUPN (UniProt O95149)
inactive: [1] -0.076 | vorinostat -0.037 | silmitasertib 0.142 | [2] -0.043 | entospletinib -0.066

SLC39A11 (UniProt Q8N1S5)
inactive: [1] -0.076 | vorinostat 0.103 | silmitasertib -0.015 | [2] 0.058 | entospletinib -0.137

SNRNP40 (UniProt Q96DI7)
inactive: [1] 0.01 | vorinostat 0.233 | silmitasertib -0.012 | [2] 0.022 | entospletinib 0.03

STK25 (UniProt O00506)
inactive: [1] -0.024 | vorinostat -0.06 | silmitasertib 0.051 | [2] -0.03 | entospletinib -0.043

SKA2 (UniProt Q8WVK7)
active: vorinostat -0.364
inactive: [1] 0.086 | silmitasertib -0.035 | [2] 0.067 | entospletinib -0.028

SLC7A5 (UniProt Q01650)
Chain of UniProt Q01650 (Q01650 whole entry, looked up): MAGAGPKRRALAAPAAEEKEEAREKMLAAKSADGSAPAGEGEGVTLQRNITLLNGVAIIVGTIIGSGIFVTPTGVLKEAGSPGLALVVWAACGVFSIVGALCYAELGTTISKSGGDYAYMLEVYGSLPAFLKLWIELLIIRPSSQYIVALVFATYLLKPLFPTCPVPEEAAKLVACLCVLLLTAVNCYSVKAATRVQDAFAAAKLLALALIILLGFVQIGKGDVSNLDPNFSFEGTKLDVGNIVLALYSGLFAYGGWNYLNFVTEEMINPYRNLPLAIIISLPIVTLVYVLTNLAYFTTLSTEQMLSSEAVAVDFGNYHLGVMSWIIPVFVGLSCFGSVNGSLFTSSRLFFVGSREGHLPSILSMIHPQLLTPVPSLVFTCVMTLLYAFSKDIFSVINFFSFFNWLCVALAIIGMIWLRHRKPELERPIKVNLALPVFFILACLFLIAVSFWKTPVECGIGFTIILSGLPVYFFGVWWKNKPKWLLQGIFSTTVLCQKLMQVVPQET
inactive: [1] 0.034 | vorinostat 0.109 | silmitasertib -0.04 | [2] 0.013 | entospletinib 0.03

SORBS3 (UniProt O60504)
active: vorinostat -0.561
inactive: [1] -0.122 | silmitasertib 0.057 | [2] 0.031 | entospletinib 0.01

SMG1 (UniProt Q96Q15)
active: vorinostat -0.348
inactive: [1] 0.005 | silmitasertib 0.011 | [2] -0.006 | entospletinib -0.007

SLC29A2 (UniProt Q14542)
Chain of UniProt Q14542 (Q14542 whole entry, looked up): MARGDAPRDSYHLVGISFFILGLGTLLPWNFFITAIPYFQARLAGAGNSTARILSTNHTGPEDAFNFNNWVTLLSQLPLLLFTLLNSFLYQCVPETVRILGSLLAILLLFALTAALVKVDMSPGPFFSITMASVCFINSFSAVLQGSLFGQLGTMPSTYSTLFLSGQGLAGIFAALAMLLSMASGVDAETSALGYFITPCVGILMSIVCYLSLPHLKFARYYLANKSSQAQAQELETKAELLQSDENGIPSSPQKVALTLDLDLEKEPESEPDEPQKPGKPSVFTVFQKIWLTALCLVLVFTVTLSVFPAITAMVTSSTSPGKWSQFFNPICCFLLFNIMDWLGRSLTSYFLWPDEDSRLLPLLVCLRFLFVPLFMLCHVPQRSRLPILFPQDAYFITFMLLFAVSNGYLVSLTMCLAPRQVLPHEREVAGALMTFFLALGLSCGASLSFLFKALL
inactive: [1] -0.045 | vorinostat 0.139 | silmitasertib 0.117 | [2] 0.031 | entospletinib -0.06

SLC35A3 isoform 2 (UniProt Q9Y2D2)
inactive: [1] -0.022 | vorinostat 0.091 | silmitasertib -0.07 | [2] 0.019 | entospletinib 0

STK11IP (UniProt Q8N1F8)
active: vorinostat -0.254
inactive: [1] -0.017 | silmitasertib 0.025 | [2] 0.008 | entospletinib 0.024

STAT2 (UniProt P52630)
Chain of UniProt P52630 (P52630 whole entry, looked up): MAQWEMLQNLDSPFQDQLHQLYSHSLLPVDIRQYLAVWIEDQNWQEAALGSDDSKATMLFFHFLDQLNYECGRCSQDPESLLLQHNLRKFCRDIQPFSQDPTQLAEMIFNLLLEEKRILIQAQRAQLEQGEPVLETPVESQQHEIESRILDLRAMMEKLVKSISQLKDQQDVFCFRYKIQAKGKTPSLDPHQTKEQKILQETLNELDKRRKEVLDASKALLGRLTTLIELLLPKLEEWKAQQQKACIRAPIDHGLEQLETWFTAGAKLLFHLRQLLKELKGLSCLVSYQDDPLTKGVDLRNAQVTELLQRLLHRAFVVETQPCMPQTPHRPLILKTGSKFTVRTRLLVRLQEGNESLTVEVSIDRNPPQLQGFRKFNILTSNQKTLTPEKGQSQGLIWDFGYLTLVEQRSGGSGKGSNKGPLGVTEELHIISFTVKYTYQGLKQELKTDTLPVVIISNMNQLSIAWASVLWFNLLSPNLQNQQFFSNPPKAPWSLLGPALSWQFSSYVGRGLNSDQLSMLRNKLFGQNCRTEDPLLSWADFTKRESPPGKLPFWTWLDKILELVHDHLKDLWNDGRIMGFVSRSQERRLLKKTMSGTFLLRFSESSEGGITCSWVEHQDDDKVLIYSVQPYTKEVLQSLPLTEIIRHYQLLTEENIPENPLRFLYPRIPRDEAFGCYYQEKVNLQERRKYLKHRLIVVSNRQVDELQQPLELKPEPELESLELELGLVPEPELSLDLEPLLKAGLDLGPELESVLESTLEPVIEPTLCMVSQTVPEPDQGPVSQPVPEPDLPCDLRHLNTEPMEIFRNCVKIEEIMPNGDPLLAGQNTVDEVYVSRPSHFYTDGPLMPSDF
inactive: [1] -0.018 | silmitasertib 0.063 | [2] -0.017 | entospletinib 0.011
active: vorinostat -0.254

SNAP23 (UniProt O00161)
Chain of UniProt O00161 (O00161 whole entry, looked up): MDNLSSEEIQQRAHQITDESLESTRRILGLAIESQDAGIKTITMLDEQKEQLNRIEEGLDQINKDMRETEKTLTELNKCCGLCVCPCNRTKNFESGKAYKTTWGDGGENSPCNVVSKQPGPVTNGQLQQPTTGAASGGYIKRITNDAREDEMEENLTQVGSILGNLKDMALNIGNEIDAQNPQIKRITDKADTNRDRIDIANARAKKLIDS
inactive: [1] -0.017 | vorinostat 0.052 | silmitasertib -0.067 | [2] -0.016 | entospletinib 0.004

SLU7 (UniProt O95391)
inactive: [1] 0.208 | vorinostat 0.012 | silmitasertib -0.037 | [2] 0.046 | entospletinib -0.024

SPG11 (UniProt Q96JI7)
active: vorinostat -0.399
inactive: [1] -0.001 | silmitasertib 0.062 | [2] 0.04 | entospletinib -0.098

SNRPD3 (UniProt P62318)
inactive: [1] -0.011 | vorinostat 0.12 | silmitasertib -0.023 | [2] 0.008 | entospletinib -0.027
